# Data as given in PubChem BioAssay (Tox21).
# Several values for one entry are separate records, joined by “and”; a condition that tells them apart may be missing. Identical values can stand only once. Records with an inconclusive call do not appear. Where a call stands in place of a potency, no number is given. Some compounds were tested as several samples or in several runs, with calls that do not always agree. Activity calls are given as the source filed them. Calls come from the whole dose curve; as a rule, active = well fitted curve in the direction sought with a large enough effect in the repeat runs; inconclusive = weak or mixed curves; inactive = no such curve, though single readings can be large; an effect the other way counts as inactive or inconclusive.
# Columns and labels:
# [1] = A CellTox Green Cytotoxicity Assay to monitor cytotoxicity in HEK293 cells - 40 hour (AID 1224871); note: nearly all actives have a fitted effect of over 45% in size
# In short: (§1)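 HEK293 cells premixed with CellTox Green dye were seeded at 600 cells/well and left 5 h at 37 C/5% CO2 before pin transfer of 23 nL compound in DMSO. Fluorescence from dye bound to dead-cell DNA was read during 40 h treatment.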
# [2] = qHTS RealTime-Glo MT Cell Viability Assay in HEK293 cells - 16 hour (AID 1224872); note: nearly all actives have a fitted effect of over 50% in size
# In short: (§2)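 Nonlytic real-time viability readout: viable cells convert prosubstrate to NanoLuc substrate, giving luminescence proportional to live cell number. HEK293, 600 cells/well, compound added after 5 h, continuous culture at 37 C.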
# [3] = qHTS RealTime-Glo MT Cell Viability Assay in HepG2 cells - 8 hour (AID 1224873); note: nearly all actives have a fitted effect of over 55% in size
# In short: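 HepG2 cells mixed with RealTime-Glo MT reagents (NanoLuc plus cell-permeant prosubstrate) were seeded at 600 cells/well, incubated 5 h at 37 C/5% CO2, then pinned with compounds in DMSO; nonlytic luminescence tracked viability during 40 h treatment.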
# [4] = qHTS RealTime-Glo MT Cell Viability Assay in HEK293 cells - 40 hour (AID 1224874); details: RealTime-Glo luminescence; max response: stronger effect = lower value; note: nearly all actives have a fitted effect of over 50% in size
# In short: (§3)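 HEK293 cells mixed with RealTime-Glo reagents (NanoLuc plus cell-permeant prosubstrate) at 600 cells/well, preincubated 5 h at 37 C/5% CO2, then given 23 nL compound in DMSO. Nonlytic luminescence from viable cells was read at 0, 8, 16, 24, 32 and 40 h.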
# [5] = A CellTox Green Cytotoxicity Assay to monitor cytotoxicity in HEK293 cells - 24 hour (AID 1224875); note: nearly all actives have a fitted effect of over 45% in size
# In short: as §1
# [6] = A CellTox Green Cytotoxicity Assay to monitor cytotoxicity in HepG2 cells - 16 hour (AID 1224876); note: nearly all actives have a fitted effect of over 45% in size
# In short: (§4)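 HepG2 cells were seeded together with the CellTox Green dye at 600 cells/well, left 5 h at 37 C/5% CO2, then given compounds in DMSO. Fluorescence from dye bound to dead-cell DNA was read repeatedly over 40 h of treatment at 37 C.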
# [7] = qHTS RealTime-Glo MT Cell Viability Assay in HepG2 cells - 32 hour (AID 1224877); note: nearly all actives have a fitted effect of over 55% in size
# In short: (§5)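 Luminescence read-out: viable HepG2 cells reduce a prosubstrate to a NanoLuc substrate, giving a signal proportional to live cell number. Reads taken at 0, 8, 16, 24, 32 and 40 h of compound exposure at 37 C.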
# [8] = A CellTox Green Cytotoxicity Assay to monitor cytotoxicity in HepG2 cells - 24 hour (AID 1224878); note: nearly all actives have a fitted effect of over 45% in size
# In short: as §4
# [9] = A CellTox Green Cytotoxicity Assay to monitor cytotoxicity in HepG2 cells - 40 hour (AID 1224879); note: nearly all actives have a fitted effect of over 40% in size
# In short: as §4
# [10] = qHTS RealTime-Glo MT Cell Viability Assay in HEK293 cells - 0 hour (AID 1224880); note: nearly all actives have a fitted effect of over 45% in size
# In short: as §3
# [11] = A CellTox Green Cytotoxicity Assay to monitor cytotoxicity in HEK293 cells - 32 hour (AID 1224881); note: nearly all actives have a fitted effect of over 40% in size
# In short: as §1
# [12] = A CellTox Green Cytotoxicity Assay to monitor cytotoxicity in HepG2 cells - 0 hour (AID 1224882); note: nearly all actives have a fitted effect of over 35% in size
# In short: as §4
# [13] = A CellTox Green Cytotoxicity Assay to monitor cytotoxicity in HepG2 cells - 32 hour (AID 1224883); note: nearly all actives have a fitted effect of over 50% in size
# In short: as §4
# [14] = A CellTox Green Cytotoxicity Assay to monitor cytotoxicity in HEK293 cells - 8 hour (AID 1224884); note: nearly all actives have a fitted effect of over 35% in size
# In short: as §1
# [15] = qHTS RealTime-Glo MT Cell Viability Assay in HepG2 cells - 16 hour (AID 1224885); note: nearly all actives have a fitted effect of over 50% in size
# In short: as §5
# [16] = qHTS RealTime-Glo MT Cell Viability Assay in HEK293 cells - 24 hour (AID 1224886); note: nearly all actives have a fitted effect of over 50% in size
# In short: as §2
# [17] = qHTS RealTime-Glo MT Cell Viability Assay in HEK293 cells - 8 hour (AID 1224887); note: nearly all actives have a fitted effect of over 50% in size
# In short: as §3
# [18] = A CellTox Green Cytotoxicity Assay to monitor cytotoxicity in HEK293 cells - 16 hour (AID 1224888); note: nearly all actives have a fitted effect of over 35% in size
# In short: as §1
# [19] = qHTS RealTime-Glo MT Cell Viability Assay in HepG2 cells - 0 hour (AID 1224889); note: nearly all actives have a fitted effect of over 50% in size
# In short: as §5
# [20] = A CellTox Green Cytotoxicity Assay to monitor cytotoxicity in HepG2 cells - 8 hour (AID 1224890); note: nearly all actives have a fitted effect of over 45% in size
# In short: as §4
# Potency is the fitted concentration of half-maximal effect.
smiles,measurement,setting,value
CC(=O)O[C@]1(C(C)=O)CC[C@H]2[C@@H]3C=C(Cl)C4=CC(=O)CC[C@]4(C)[C@H]3CC[C@@]21C,Potency,[1],inactive
same,Potency,[2],21.8 µM (active)
same,Potency,[3],inactive
same,Potency,[4],21.8 µM (active) and 10.7 µM (active)
same,Potency,[5],inactive
same,Potency,[6],inactive
same,Potency,[7],inactive
same,Potency,[8],inactive
same,Potency,[9],inactive
same,Potency,[10],2.18 µM (active) and 1.69 µM (active)
same,Potency,[11],inactive
same,Potency,[12],inactive
same,Potency,[13],inactive
same,Potency,[14],inactive
same,Potency,[15],inactive
same,Potency,[16],21.8 µM (active)
same,Potency,[17],inactive
same,Potency,[18],inactive
same,Potency,[19],346 nM (active) and 477 nM (active)
same,Potency,[20],inactive
O=C1OC2(c3ccccc31)c1cc(I)c(O)c(I)c1Oc1c2cc(I)c(O)c1I,Potency,[1],11.8 µM (active) [middle of 4 runs]
same,Potency,[2],49.1 µM (active) and inactive
same,Potency,[3],39 µM (active)
same,Potency,[4],49.1 µM (active)
same,max response,[4],-20.2% (inactive)
same,Potency,[5],12 µM (active) [middle of 4 runs]
same,Potency,[6],11.8 µM (active) [middle of 4 runs]
same,Potency,[7],39 µM (active) and 24.8 µM (active) and 29.8 µM (active)
same,Potency,[8],13.3 µM (active) [middle of 4 runs]
same,Potency,[9],13.3 µM (active) [middle of 4 runs]
same,Potency,[10],5.56 µM (active) [middle of 4 runs]
same,Potency,[11],11.8 µM (active) [middle of 4 runs]
same,Potency,[12],11.8 µM (active) [middle of 4 runs]
same,Potency,[13],13.3 µM (active) [middle of 4 runs]
same,Potency,[14],13.3 µM (active) [middle of 4 runs]
same,Potency,[15],39 µM (active) and 27.9 µM (active)
same,Potency,[16],49.1 µM (active) and inactive
same,Potency,[17],49.1 µM (active) and inactive
same,Potency,[18],13.3 µM (active) [middle of 4 runs]
same,Potency,[19],12.3 µM (active) [middle of 4 runs]
same,Potency,[20],11.8 µM (active) [middle of 4 runs]
COCCOCCOCCO,Potency,[1],inactive
same,Potency,[2],inactive
same,Potency,[3],inactive
same,max response,[4],4.57% (inactive) and 6.41% (inactive)
same,Potency,[5],inactive
same,Potency,[6],inactive
same,Potency,[7],inactive
same,Potency,[8],inactive
same,Potency,[9],inactive
same,Potency,[10],inactive
same,Potency,[11],inactive
same,Potency,[12],inactive
same,Potency,[13],inactive
same,Potency,[14],inactive
same,Potency,[15],inactive
same,Potency,[16],inactive
same,Potency,[17],inactive
same,Potency,[18],inactive
same,Potency,[19],inactive
same,Potency,[20],inactive
C=CCCCCCCCCCC,Potency,[1],inactive
same,Potency,[2],inactive
same,Potency,[3],inactive
same,max response,[4],3.4% (inactive) and -2.24% (inactive)
same,Potency,[5],inactive
same,Potency,[6],inactive
same,Potency,[7],inactive
same,Potency,[8],inactive
same,Potency,[9],inactive
same,Potency,[10],inactive
same,Potency,[11],inactive
same,Potency,[12],inactive
same,Potency,[13],inactive
same,Potency,[14],inactive
same,Potency,[15],inactive
same,Potency,[16],inactive
same,Potency,[17],inactive
same,Potency,[18],inactive
same,Potency,[19],inactive
same,Potency,[20],inactive
CC(=O)Nc1ccc2c(c1)Cc1cc(NC(C)=O)ccc1-2,Potency,[1],inactive
same,Potency,[2],inactive
same,Potency,[3],inactive
same,max response,[4],1.79% (inactive) and 3.64% (inactive)
same,Potency,[5],inactive
same,Potency,[6],inactive
same,Potency,[7],inactive
same,Potency,[8],inactive
same,Potency,[9],inactive
same,Potency,[10],inactive
same,Potency,[11],inactive
same,Potency,[12],inactive
same,Potency,[13],inactive
same,Potency,[14],inactive
same,Potency,[15],inactive
same,Potency,[16],inactive
same,Potency,[17],inactive
same,Potency,[18],inactive
same,Potency,[19],inactive
same,Potency,[20],inactive
c1ccc2cc3ccccc3cc2c1,Potency,[1],inactive
same,Potency,[2],inactive
same,Potency,[3],inactive
same,max response,[4],1.77% (inactive) and 23.2% (inactive)
same,Potency,[5],inactive
same,Potency,[6],inactive
same,Potency,[7],inactive
same,Potency,[8],inactive
same,Potency,[9],inactive
same,Potency,[10],inactive
same,Potency,[11],inactive
same,Potency,[12],inactive
same,Potency,[13],inactive
same,Potency,[14],inactive
same,Potency,[15],inactive
same,Potency,[16],inactive
same,Potency,[17],inactive
same,Potency,[18],inactive
same,Potency,[19],inactive
same,Potency,[20],inactive
c1ccc2c(c1)ccc1ncccc12,Potency,[1],inactive
same,Potency,[2],inactive
same,Potency,[3],inactive
same,max response,[4],-12% (inactive) and -17.1% (inactive)
same,Potency,[5],inactive
same,Potency,[6],inactive
same,Potency,[7],inactive
same,Potency,[8],inactive
same,Potency,[9],inactive
same,Potency,[10],inactive
same,Potency,[11],inactive
same,Potency,[12],inactive
same,Potency,[13],inactive
same,Potency,[14],inactive
same,Potency,[15],inactive
same,Potency,[16],inactive
same,Potency,[17],inactive
same,Potency,[18],inactive
same,Potency,[19],inactive
same,Potency,[20],inactive
C=CC(C)(O)CCC=C(C)C (stereo unspecified),Potency,[1],inactive
same,Potency,[2],inactive
same,Potency,[3],inactive
same,max response,[4],3.03% (inactive) and 9.35% (inactive)
same,Potency,[5],inactive
same,Potency,[6],inactive
same,Potency,[7],inactive
same,Potency,[8],inactive
same,Potency,[9],inactive
same,Potency,[10],inactive
same,Potency,[11],inactive
same,Potency,[12],inactive
same,Potency,[13],inactive
same,Potency,[14],inactive
same,Potency,[15],inactive
same,Potency,[16],inactive
same,Potency,[17],inactive
same,Potency,[18],inactive
same,Potency,[19],inactive
same,Potency,[20],inactive
O=C(O)c1ccc(O)cc1,Potency,[1],inactive
same,Potency,[2],inactive
same,Potency,[3],inactive
same,max response,[4],-0.345% (inactive) and 9.29% (inactive)
same,Potency,[5],inactive
same,Potency,[6],inactive
same,Potency,[7],inactive
same,Potency,[8],inactive
same,Potency,[9],inactive
same,Potency,[10],inactive
same,Potency,[11],inactive
same,Potency,[12],inactive
same,Potency,[13],inactive
same,Potency,[14],inactive
same,Potency,[15],inactive
same,Potency,[16],inactive
same,Potency,[17],inactive
same,Potency,[18],inactive
same,Potency,[19],inactive
same,Potency,[20],inactive
